Experiment [1] relates to RAW-Dual. As to the kind of experiment: NF-kB SEAP reporter activity, fold change vs agonist alone; higher = enhanced NF-kB activity. Particulars: library stock concentration (final ~1000-fold dilution): 10 mM. In short, it runs like this: (§1)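 Reporter activity is given as fold change relative to agonist-alone wells. To measure it, 50 nL of library stock was pin-tooled onto RAW-Dual macrophages (50,000 cells/well, DMEM, 384-well plates), a PRR agonist followed 1 h later, and cells stayed at 37 °C, 5% CO2. Twenty hours on, supernatant was assayed for IRF (QuantiLuc luminescence) and NF-κB (QuantiBlue, 620 nm absorbance), and wells under 70% of agonist-control IncuCyte confluency in both mask sets were marked cytotoxic.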

Experiment [2] concerns RAW-Dual. The experiment in a line: NF-kB SEAP reporter activity, fold change vs agonist alone; cytotoxicity flag (confluency mask): not cytotoxic; higher = enhanced NF-kB activity. In short, it runs like this: as §1
Experiment [3] relates to RAW-Dual. As to the kind of experiment: NF-kB SEAP reporter activity, fold change vs agonist alone; cytotoxicity flag (confluency mask): cytotoxic (confluency <70% of control); higher = enhanced NF-kB activity. The essentials: as §1
[4] abbreviates: cytotoxicity flag (confluency mask): not cytotoxic, agonist: Imiquimod (TLR7) […].
Where [5] appears, read: cytotoxicity flag (confluency mask): not cytotoxic, agonist: MPLA (TLR4) […].
The mark [6] stands for this setting: agonist: ODN 1826 (TLR9) 0.5 ug/mL.
Setting [7] is: agonist: Pam2CSK4 (TLR2/6) 0.1 ug/mL.
The mark [8] stands for this setting: agonist: Pam3CSK4 (TLR2/1) 0.1 ug/mL.
[9] abbreviates: cytotoxicity flag (confluency mask): cytotoxic (confluency <70% of control), agonist: Imiquimod (TLR7) […].
The mark [10] stands for this setting: cytotoxicity flag (confluency mask): cytotoxic (confluency <70% of control), agonist: MPLA (TLR4) […].

In all, about 2,900 compounds were measured (“NF-kB SEAP reporter activity, fold change vs agonist alone”: median about 0.99, highest 2% from about 2.6 on). The entries come from a sample that favours the highest values as a whole.

Consider `CCn1c(-c2nonc2N)nc2cnc(Oc3cccc(NC(=O)c4ccc(OCCN5CCOCC5)cc4)c3)cc21.Cl`, for which the “NF-kB SEAP reporter activity” value in the experiment on RAW-Dual [1] (setting [4]) was 1.48; in the experiment on RAW-Dual [1] (setting [5]) it was 1.41.

Take `N#Cc1cccc(-c2c[nH]c3ncnc(N4CCOCC4)c23)c1` (library stock concentration (final ~1000-fold dilution): 10 mM): the “NF-kB SEAP reporter activity” value came to 0.963 in the experiment on RAW-Dual [2] (agonist: LPS (TLR4) 0.1 ug/mL), 0.792 in the experiment on RAW-Dual [2] (setting [6]), 0.588 in the experiment on RAW-Dual [2] (setting [7]) and 0.962 with RAW-Dual [2] (setting [8]).

`Cc1csc(-c2nc[nH]c2-c2ccc3ncsc3c2)n1.Cl` (library stock concentration (final ~1000-fold dilution): 10 mM): the “NF-kB SEAP reporter activity” value in the experiment with RAW-Dual [2] (agonist: LPS (TLR4) 0.1 ug/mL) was 2.26; in the experiment with RAW-Dual [2] (setting [6]), 1.18; in the experiment with RAW-Dual [2] (setting [7]), 1.24; in the experiment on RAW-Dual [2] (setting [8]), 1.47.

As for `CC(Oc1cc(-n2cnc3ccc(CN4CCN(C)CC4)cc32)sc1C(N)=O)c1ccccc1C(F)(F)F` (configuration not stated), the entries for the “NF-kB SEAP reporter activity” value in the experiment on RAW-Dual [1] (setting [4]) and with RAW-Dual [1] (setting [5]) were 0.909 and 0.993, respectively.

As for `CC(Oc1cc(-n2cnc3ccc(CN4CCN(C)CC4)cc32)sc1C(N)=O)c1ccccc1C(F)(F)F` (configuration not stated) (library stock concentration (final ~1000-fold dilution): 10 mM), the “NF-kB SEAP reporter activity” value in the experiment with RAW-Dual [2] (agonist: LPS (TLR4) 0.1 ug/mL) was 1.15; with RAW-Dual [2] (setting [6]), 0.967; in the experiment on RAW-Dual [2] (setting [7]), 0.97; in the experiment with RAW-Dual [2] (setting [8]) it was 0.799.

On to `N#C/C(C(=O)c1ccc(Cl)cc1Cl)=C1\NC(=O)c2ccccc2N1` (library stock concentration (final ~1000-fold dilution): 10 mM), for which the “NF-kB SEAP reporter activity” value was 1.13 with RAW-Dual [2] (agonist: LPS (TLR4) 0.1 ug/mL), 0.982 with RAW-Dual [2] (setting [6]), 0.65 in the experiment with RAW-Dual [2] (setting [7]) and 0.693 with RAW-Dual [2] (setting [8]).

As to `Cc1csc(-c2nc[nH]c2-c2ccc3ncsc3c2)n1.Cl`, the “NF-kB SEAP reporter activity” value in the experiment on RAW-Dual [1] (setting [4]) turned out to be 0.927; with RAW-Dual [1] (setting [5]) it was 1.34.

As to `N#C/C(C(=O)c1ccc(Cl)cc1Cl)=C1\NC(=O)c2ccccc2N1`, the “NF-kB SEAP reporter activity” value in the experiment on RAW-Dual [1] (setting [4]) turned out to be 0.86; in the experiment with RAW-Dual [1] (setting [5]), 1.11.

As for `CC1OC(OC2C(Oc3cc(O)c4c(c3)OC(c3ccc(O)cc3)CC4=O)OC(CO)C(O)C2O)C(O)C(O)C1O` (configuration not stated) (library stock concentration (final ~1000-fold dilution): 10 mM), the “NF-kB SEAP reporter activity” value with RAW-Dual [2] (agonist: LPS (TLR4) 0.1 ug/mL) is 0.935; in the experiment with RAW-Dual [2] (setting [6]) it was 1.04; in the experiment on RAW-Dual [2] (setting [7]) it was 1.17; in the experiment with RAW-Dual [2] (setting [8]), 1.13.

As to `COc1ccc(C[C@@H]2c3cc(Oc4cc(C[C@@H]5c6cc(OC)c(OC)cc6CCN5C)ccc4O)c(OC)cc3CCN2C)cc1`, the “NF-kB SEAP reporter activity” value was determined as 0.915 in the experiment on RAW-Dual [1] (setting [4]) and 1.09 in the experiment on RAW-Dual [1] (setting [5]).

As to `CC1OC(OC2C(Oc3cc(O)c4c(c3)OC(c3ccc(O)cc3)CC4=O)OC(CO)C(O)C2O)C(O)C(O)C1O` (configuration not stated), the “NF-kB SEAP reporter activity” value in the experiment with RAW-Dual [1] (setting [4]) worked out at 0.993; in the experiment with RAW-Dual [1] (setting [5]), 1.05.

Take `COc1ccc(C[C@@H]2c3cc(Oc4cc(C[C@@H]5c6cc(OC)c(OC)cc6CCN5C)ccc4O)c(OC)cc3CCN2C)cc1` (library stock concentration (final ~1000-fold dilution): 10 mM): the “NF-kB SEAP reporter activity” value in the experiment on RAW-Dual [2] (agonist: LPS (TLR4) 0.1 ug/mL) is 1.06; with RAW-Dual [2] (setting [6]), 0.182; in the experiment with RAW-Dual [2] (setting [7]), 0.121; with RAW-Dual [2] (setting [8]) it was 0.622.

For `Oc1ccc(-c2nc(-c3ccc(F)cc3)c(-c3ccncc3)[nH]2)cc1`, the “NF-kB SEAP reporter activity” value with RAW-Dual [1] (setting [4]) came to 1.92; in the experiment with RAW-Dual [1] (setting [5]), 1.84.

Take `Oc1ccc(-c2nc(-c3ccc(F)cc3)c(-c3ccncc3)[nH]2)cc1` (library stock concentration (final ~1000-fold dilution): 10 mM): the “NF-kB SEAP reporter activity” value in the experiment with RAW-Dual [2] (agonist: LPS (TLR4) 0.1 ug/mL) was found to be 2.59; in the experiment on RAW-Dual [2] (setting [6]), 0.851; with RAW-Dual [2] (setting [7]), 1.01; in the experiment on RAW-Dual [2] (setting [8]), 1.2.

With `COc1cc2nc(N3CCCN(C)CC3)nc(NC3CCN(Cc4ccccc4)CC3)c2cc1OC.Cl.Cl.Cl`, the figures for the “NF-kB SEAP reporter activity” value with RAW-Dual [1] (setting [9]) and in the experiment with RAW-Dual [1] (setting [10]) were 0.133 and 0.247, respectively.

Take `COc1cc2nc(N3CCCN(C)CC3)nc(NC3CCN(Cc4ccccc4)CC3)c2cc1OC.Cl.Cl.Cl` (library stock concentration (final ~1000-fold dilution): 10 mM): the “NF-kB SEAP reporter activity” value is 0.248 with RAW-Dual [3] (agonist: LPS (TLR4) 0.1 ug/mL), 0.189 with RAW-Dual [3] (setting [6]), 0.092 in the experiment on RAW-Dual [3] (setting [7]) and 0.13 with RAW-Dual [3] (setting [8]).

With `CC(=O)OC1(C(C)=O)CCC2C3C=C(Cl)C4=CC(=O)CCC4(C)C3CCC21C` (configuration not stated) (library stock concentration (final ~1000-fold dilution): 10 mM), the “NF-kB SEAP reporter activity” value in the experiment with RAW-Dual [2] (agonist: LPS (TLR4) 0.1 ug/mL) worked out at 1.21; in the experiment on RAW-Dual [2] (setting [6]), 1.14; with RAW-Dual [2] (setting [7]) it was 1.08; in the experiment with RAW-Dual [2] (setting [8]), 1.16.

`CC(=O)OC1(C(C)=O)CCC2C3C=C(Cl)C4=CC(=O)CCC4(C)C3CCC21C` (configuration not stated): the “NF-kB SEAP reporter activity” value is 1.28 in the experiment on RAW-Dual [1] (setting [4]) and 1.12 with RAW-Dual [1] (setting [5]).

For the molecule `Cc1nc(Nc2cnn(C3CCNCC3)c2)nc2c1N(C)C(=O)c1cc3ccccc3cc1N2C` (library stock concentration (final ~1000-fold dilution): 10 mM), the “NF-kB SEAP reporter activity” value with RAW-Dual [3] (agonist: LPS (TLR4) 0.1 ug/mL) was 3.03; in the experiment on RAW-Dual [3] (setting [6]) it was 0.387; in the experiment with RAW-Dual [3] (setting [7]) it was 1.11; in the experiment with RAW-Dual [3] (setting [8]), 2.25.

As to `Cc1nc(Nc2cnn(C3CCNCC3)c2)nc2c1N(C)C(=O)c1cc3ccccc3cc1N2C`, the “NF-kB SEAP reporter activity” value turned out to be 1.56 with RAW-Dual [1] (setting [9]) and 2.88 in the experiment with RAW-Dual [1] (setting [10]).

Take `CN1c2ccccc2C(=O)Nc2cnc(Nc3ccc(N4CCC(O)CC4)cc3)nc21`: the “NF-kB SEAP reporter activity” value was found to be 0.788 with RAW-Dual [1] (setting [4]) and 1.02 in the experiment on RAW-Dual [1] (setting [5]).

Take `CN1c2ccccc2C(=O)Nc2cnc(Nc3ccc(N4CCC(O)CC4)cc3)nc21` (library stock concentration (final ~1000-fold dilution): 10 mM): the “NF-kB SEAP reporter activity” value in the experiment with RAW-Dual [2] (agonist: LPS (TLR4) 0.1 ug/mL) came to 1.91; in the experiment with RAW-Dual [2] (setting [6]), 1.18; with RAW-Dual [2] (setting [7]) it was 0.763; with RAW-Dual [2] (setting [8]), 0.946.

Consider `Cc1ccc(Oc2ccnc3cc(-c4cnn(C5CCNCC5)c4)ccc23)cc1` (library stock concentration (final ~1000-fold dilution): 10 mM), for which the “NF-kB SEAP reporter activity” value in the experiment on RAW-Dual [3] (agonist: LPS (TLR4) 0.1 ug/mL) is 0.433; in the experiment with RAW-Dual [3] (setting [6]), 0.213; in the experiment on RAW-Dual [3] (setting [7]) it was 0.181; in the experiment on RAW-Dual [3] (setting [8]), 0.175.

For the molecule `Cc1ccc(Oc2ccnc3cc(-c4cnn(C5CCNCC5)c4)ccc23)cc1`, the figures for the “NF-kB SEAP reporter activity” value with RAW-Dual [1] (setting [9]) and in the experiment with RAW-Dual [1] (setting [10]) were 0.526 and 0.922, respectively.

Source of the values: the supplement of paper PMC10037445.
